Data published in PubChem BioAssay.
For part of these data: Potency and affinity values are given separately. Activity calls are given as the source filed them. Unless noted, no rule for the calls is given here.

Tests used:
[1] = antimalarial activity against Dd2 strain (AID 2302;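 active = growth inhibition above 50% at the single 2 µM test dose, taken to imply half-maximal potency below 2 µM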;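 also: 0% = DMSO untreated growth and 100% = chloroquine plus artemisinin killed control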); conditions: P. falciparum Dd2 in RBCs, LDH growth readout, 72 h; at 2 µM; hits give high values
[2] = HepG2 cytotoxicity, primary screen, cytotoxicity control for P. falciparum antimalarial project, cell-based, ATP luminescence (AID 2303;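 active = inhibition above 50%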;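 also: 0% = DMSO wells and 100% = digitonin-killed cells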); conditions: HepG2 viability, 24-48 h, at 10 µM, hits give high values
[3] = molecular target: L-lactate dehydrogenase (Plasmodium falciparum (isolate CDC / Honduras)) (UniProt Q27743); test: PfLDH activity inhibition – cell lysate, 3D7 strain, counter-screen for P. falciparum growth inhibition project (AID 2304);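 also: 0% = vehicle and 100% = reference inhibitor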; conditions: P. falciparum 3D7 crude extract, LDH APAD/NBT absorbance; at 2 µM; hits give high values
Sequence of L-lactate dehydrogenase (Plasmodium falciparum (isolate CDC / Honduras)) (Q27743 whole entry, looked up): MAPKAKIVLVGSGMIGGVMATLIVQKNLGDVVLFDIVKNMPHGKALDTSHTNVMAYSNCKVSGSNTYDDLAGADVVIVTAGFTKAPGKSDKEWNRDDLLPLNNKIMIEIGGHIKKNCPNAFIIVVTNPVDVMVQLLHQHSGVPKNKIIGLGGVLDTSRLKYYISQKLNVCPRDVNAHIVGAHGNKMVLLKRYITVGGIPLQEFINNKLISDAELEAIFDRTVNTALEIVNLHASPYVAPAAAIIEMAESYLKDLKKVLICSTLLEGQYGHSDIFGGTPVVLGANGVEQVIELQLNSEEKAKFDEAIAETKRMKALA

[4] = inhibition of 3D7 malaria parasite growth – strain 3D7 (AID 2306);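 also: 0% = DMSO wells and 100% = chloroquine plus artemisinin control wells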; conditions: P. falciparum 3D7 erythrocytic growth, LDH absorbance, 72 h; at 2 µM; hits give high values
[5] = molecular target: Plasmodium falciparum protein kinase 6 (PK6, PF3D7_1337100) (UniProt Q8IDW1); test: PfPK6 kinase inhibitors, biochemical, TCAMS library (AID 1159586); conditions: recombinant PfPK6, Kinase-Glo ATP depletion luminescence
Sequence of Plasmodium falciparum protein kinase 6 (PK6, PF3D7_1337100) (Q8IDW1 1-305): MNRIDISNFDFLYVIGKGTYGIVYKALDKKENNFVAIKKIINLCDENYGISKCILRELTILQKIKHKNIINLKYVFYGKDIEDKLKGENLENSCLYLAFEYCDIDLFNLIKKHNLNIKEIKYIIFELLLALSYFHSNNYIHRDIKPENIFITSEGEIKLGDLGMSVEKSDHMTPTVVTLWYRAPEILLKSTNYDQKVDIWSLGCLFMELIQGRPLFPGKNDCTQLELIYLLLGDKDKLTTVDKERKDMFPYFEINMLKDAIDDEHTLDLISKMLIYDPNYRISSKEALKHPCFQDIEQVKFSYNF

[6] = molecular target: Protein kinase 7 (PK7), Plasmodium falciparum 3D7 (PF3D7_0213400) (UniProt Q7YTF7); test: inhibition of Plasmodium PK7 catalytic activity – biochemical, TCAMS antimalarial set, Kinase-Glo luminescence (AID 1159587); conditions: recombinant PfPK7, Kinase-Glo ATP depletion luminescence
Sequence of Protein kinase 7 (PK7), Plasmodium falciparum 3D7 (PF3D7_0213400) (Q7YTF7 1-343): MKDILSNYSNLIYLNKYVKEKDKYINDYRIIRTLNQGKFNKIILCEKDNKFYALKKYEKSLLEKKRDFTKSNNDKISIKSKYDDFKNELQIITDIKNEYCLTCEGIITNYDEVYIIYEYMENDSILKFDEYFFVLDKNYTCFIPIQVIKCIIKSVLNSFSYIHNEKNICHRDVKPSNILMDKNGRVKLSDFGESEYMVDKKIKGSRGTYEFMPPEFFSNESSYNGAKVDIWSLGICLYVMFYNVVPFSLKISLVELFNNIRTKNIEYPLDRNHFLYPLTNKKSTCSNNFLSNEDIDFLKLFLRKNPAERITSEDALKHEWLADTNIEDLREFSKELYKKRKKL

[7] = molecular target: Calcium-dependent protein kinase 4 (Plasmodium falciparum (isolate 3D7)) (UniProt Q8IBS5); test: PfCDPK4 kinase inhibitors, biochemical, TCAMS library (AID 1159588; cut-off not given, nearly all actives have IC50 up to about 0.91 µM); conditions: recombinant PfCDPK4, Kinase-Glo ATP depletion luminescence
Sequence of Calcium-dependent protein kinase 4 (Plasmodium falciparum (isolate 3D7)) (Q8IBS5 whole entry, looked up): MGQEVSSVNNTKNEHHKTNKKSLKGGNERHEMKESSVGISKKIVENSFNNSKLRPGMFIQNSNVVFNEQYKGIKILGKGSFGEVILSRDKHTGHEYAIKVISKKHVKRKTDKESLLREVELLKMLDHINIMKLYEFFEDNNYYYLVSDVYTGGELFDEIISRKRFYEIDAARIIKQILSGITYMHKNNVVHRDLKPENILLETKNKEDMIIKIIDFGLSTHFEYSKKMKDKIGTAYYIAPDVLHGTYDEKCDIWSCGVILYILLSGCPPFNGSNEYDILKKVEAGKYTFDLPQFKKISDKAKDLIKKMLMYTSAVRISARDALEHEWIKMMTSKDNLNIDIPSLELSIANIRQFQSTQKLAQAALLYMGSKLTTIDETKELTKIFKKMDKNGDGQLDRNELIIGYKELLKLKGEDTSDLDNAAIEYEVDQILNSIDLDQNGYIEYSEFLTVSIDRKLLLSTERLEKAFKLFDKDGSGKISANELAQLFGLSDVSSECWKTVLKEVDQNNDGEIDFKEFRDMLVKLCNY

Cc1ccc(Nc2nccc(N(C)c3ccc4c(c3)nc(NC(=O)Cc3ccc(Cl)c(Cl)c3)n4C)n2)cc1S(N)(=O)=O
active: growth inhibition [1] 60% | inhibition [2] 71% | growth inhibition [4] 94%
inactive: inhibition [3] 0% | outcome [5] | outcome [6] | outcome [7]

CN1CCN(Cc2ccc(-c3ccc4c(Nc5ccc(Cl)cc5F)ccnc4c3)o2)CC1
active: growth inhibition [1] 100% | growth inhibition [4] 102%
inactive: inhibition [2] 47% | inhibition [3] -3% | outcome [5] | outcome [6] | outcome [7]

CC(C)(CN)c1nc(-c2ccc(Cl)c(O)c2)c(-c2ccncc2)[nH]1
inactive: inhibition [2] 34% | inhibition [3] 0% | outcome [5] | outcome [6] | outcome [7]
active: growth inhibition [1] 98% | growth inhibition [4] 97%

Cc1nnc(-c2cccc(Nc3ccnc4cc(-c5nccs5)ccc34)c2)o1
active: growth inhibition [1] 89% | growth inhibition [4] 95%
inactive: inhibition [2] 38% | inhibition [3] -2% | outcome [5] | outcome [6] | outcome [7]

Cc1ccc(Nc2nccc(Nc3ccc4c(c3)nc(Nc3cc(C(C)(C)C)on3)n4C)n2)cc1S(C)(=O)=O
inactive: inhibition [2] 30% | inhibition [3] -5% | outcome [5] | outcome [6] | outcome [7]
active: growth inhibition [1] 99% | growth inhibition [4] 100%

CS(=O)(=O)c1cccc(-c2cnc3[nH]cc(-c4cccc(CCN)c4)c3c2)c1
inactive: inhibition [2] -12% | inhibition [3] -5% | outcome [5] | outcome [6] | outcome [7]
active: growth inhibition [1] 74% | growth inhibition [4] 99%

CN1CCN(CCCNCc2ccc(Nc3nccc(Nc4ccc(Oc5ccccc5)cc4)n3)cc2)CC1
active: growth inhibition [4] 100%
inactive: growth inhibition [1] 9% | inhibition [2] 17% | inhibition [3] 0% | outcome [5] | outcome [6] | outcome [7]

CN1CCC=C(C(=O)NCC(C)(C)c2nc(-c3ccc(Cl)c(O)c3)c(-c3ccncc3)[nH]2)C1
active: growth inhibition [1] 96% | growth inhibition [4] 96%
inactive: inhibition [2] 39% | inhibition [3] -1% | outcome [5] | outcome [6] | outcome [7]

CN(C)CCNCc1cccc(-c2ccc3c(Nc4ccc(Oc5ccccn5)cc4)ccnc3c2)c1
inactive: inhibition [2] 27% | inhibition [3] 2% | outcome [5] | outcome [6] | outcome [7]
active: growth inhibition [1] 100% | growth inhibition [4] 99%

O=C(NCCCN1CCOCC1)c1cccc(Nc2nccc(Nc3ccc(Oc4ccccc4)cc3)n2)c1
inactive: growth inhibition [1] 22% | inhibition [2] 34% | inhibition [3] -9% | outcome [5] | outcome [6] | outcome [7]
active: growth inhibition [4] 98%

Nc1ncc(-c2cn[nH]c2)cc1-c1nc2ccc(F)cc2[nH]1
active: growth inhibition [1] 53% | growth inhibition [4] 101%
inactive: inhibition [2] 38% | inhibition [3] -3% | outcome [5] | outcome [6] | outcome [7]

Clc1ccc(-c2cnc3ccc(NCCc4cccnc4)nn23)cc1
inactive: growth inhibition [1] 32% | inhibition [2] 34% | inhibition [3] -4% | outcome [5] | outcome [6] | outcome [7]
active: growth inhibition [4] 97%

CC(C)(CNC(=O)[C@H]1CCCCN1)c1nc(-c2ccc(Cl)c(O)c2)c(-c2ccncc2)[nH]1
active: growth inhibition [1] 98% | growth inhibition [4] 98%
inactive: inhibition [2] 6% | inhibition [3] -3% | outcome [5] | outcome [6] | outcome [7]

COc1cc(-c2nc(C(C)(C)CN)[nH]c2-c2ccncc2)ccc1Br
inactive: inhibition [2] 17% | inhibition [3] 1% | outcome [5] | outcome [6] | outcome [7]
active: growth inhibition [1] 95% | growth inhibition [4] 97%

CS(=O)(=O)Cc1ccc(Nc2nccc(-c3c(-c4cccc(NC(=O)c5c(F)cccc5F)c4)nn4ncccc34)n2)cc1
inactive: inhibition [3] 1% | outcome [5] | outcome [6] | outcome [7]
active: growth inhibition [1] 93% | inhibition [2] 86% | growth inhibition [4] 97%

COc1ccc(-c2cnc3ccc(N4CCCC4)nn23)cc1OC
active: growth inhibition [1] 98% | growth inhibition [4] 98%
inactive: inhibition [2] 40% | inhibition [3] 0% | outcome [5] | outcome [6] | outcome [7]

CNC(=O)c1ccccc1Nc1nc(Nc2ccc(C(=O)O)cc2)ncc1Cl
inactive: inhibition [3] -2% | outcome [5] | outcome [6] | outcome [7]
active: growth inhibition [1] 92% | inhibition [2] 60% | growth inhibition [4] 92%

CN(C)CCN(C)Cc1ccc(-c2ccc3c(Nc4ccc(Cl)cc4F)ccnc3c2)o1
inactive: inhibition [2] 20% | inhibition [3] 1% | outcome [5] | outcome [6] | outcome [7]
active: growth inhibition [1] 76% | growth inhibition [4] 100%

Oc1cc(Nc2ccnc3cc(I)ccc23)c(F)cc1Cl
active: growth inhibition [1] 77% | growth inhibition [4] 92%
inactive: inhibition [2] -3% | inhibition [3] -3% | outcome [5] | outcome [6] | outcome [7]

Cc1nc(-c2cccc(Nc3ccnc4cc(-c5nccs5)ccc34)c2)no1
inactive: inhibition [2] 37% | inhibition [3] -2% | outcome [5] | outcome [6] | outcome [7]
active: growth inhibition [1] 90% | growth inhibition [4] 99%

O=c1[nH]ccc2nc(N[C@@H]3CCNC3)nc(Nc3ccc4c(c3)S(=O)(=O)CC4)c12
active: growth inhibition [1] 99% | growth inhibition [4] 100%
inactive: inhibition [2] -4% | inhibition [3] -2% | outcome [5] | outcome [6] | outcome [7]
